# Shown are actives, neighbours in structure and some others; about 11% of the full set was active somewhere.
# HP1b binding inh – inhibitors of HP1-beta chromodomain binding to methylated histone tails; Potency, µM (titrated, usually from 114 µM), for inactives: at the top dose activity change, negative = inhibition, most hits filed as inhibitors; 0.56% of 390,000 active; AlphaScreen HP1-beta / biotin-H3K9me3 peptide binding; further: nearly all actives have a fitted effect of over 70% in size
#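 AlphaScreen: HP1-beta (50 nM) preformed 30 min with biotin-H3(1-18)K9me3 peptide (50 nM) in PBS pH 7.4, 0.01% Tween-20. Compound added for 30 min at RT, then streptavidin donor/nickel chelate acceptor beads (10 ug/mL) for 30 min.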
# JMJD2A Tudor – JMJD2A Tudor domain (human) inhibition; 4.4% of 390,000 active; AlphaScreen JMJD2A-Tudor / H3K4me3 peptide binding; Potency, µM (doses to about 114 µM), for the others: at the top dose activity change, negative = inhibition, actives largely listed as inhibitors; further: on the % scale 0 is the no-effect control and ±100 the full control effect; nearly all actives have a fitted effect of over 50% in size
# BAZ2B inh – blocks human BAZ2B; Potency, µM (titrated, usually from 114 µM), for the others: at the highest dose activity change, negative = inhibition, hits mostly inhibitors; AID 504333; 4.4% of 360,000 active; AlphaScreen BAZ2B-H3K14Ac peptide displacement; Q9UIF8; further: on the % scale 0 is the no-effect control and ±100 the full control effect; nearly all actives have a fitted effect of over 60% in size
#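 Complex of BAZ2B and biotin-H3K14Ac (50 nM apiece) forms over 30 min at RT, then faces library compounds up to 110 uM for another 30 min; AlphaScreen beads added, 20 min dark incubation, luminescence read.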
# L3MBTL1 inh – L3MBTL1 (human) inhibition; AlphaScreen L3MBTL1–H3K9me1 peptide binding; Potency, µM (series often up to 57.1 µM), for inactives: at the top dose activity, negative = inhibition, usual class: inhibitors; 0.66% of 230,000 active; AID 485360; further: on the % scale 0 is the no-effect control and ±100 the full control effect; nearly all actives have a fitted effect of over 60% in size
# Target sequence (Q9Y468 whole entry, looked up): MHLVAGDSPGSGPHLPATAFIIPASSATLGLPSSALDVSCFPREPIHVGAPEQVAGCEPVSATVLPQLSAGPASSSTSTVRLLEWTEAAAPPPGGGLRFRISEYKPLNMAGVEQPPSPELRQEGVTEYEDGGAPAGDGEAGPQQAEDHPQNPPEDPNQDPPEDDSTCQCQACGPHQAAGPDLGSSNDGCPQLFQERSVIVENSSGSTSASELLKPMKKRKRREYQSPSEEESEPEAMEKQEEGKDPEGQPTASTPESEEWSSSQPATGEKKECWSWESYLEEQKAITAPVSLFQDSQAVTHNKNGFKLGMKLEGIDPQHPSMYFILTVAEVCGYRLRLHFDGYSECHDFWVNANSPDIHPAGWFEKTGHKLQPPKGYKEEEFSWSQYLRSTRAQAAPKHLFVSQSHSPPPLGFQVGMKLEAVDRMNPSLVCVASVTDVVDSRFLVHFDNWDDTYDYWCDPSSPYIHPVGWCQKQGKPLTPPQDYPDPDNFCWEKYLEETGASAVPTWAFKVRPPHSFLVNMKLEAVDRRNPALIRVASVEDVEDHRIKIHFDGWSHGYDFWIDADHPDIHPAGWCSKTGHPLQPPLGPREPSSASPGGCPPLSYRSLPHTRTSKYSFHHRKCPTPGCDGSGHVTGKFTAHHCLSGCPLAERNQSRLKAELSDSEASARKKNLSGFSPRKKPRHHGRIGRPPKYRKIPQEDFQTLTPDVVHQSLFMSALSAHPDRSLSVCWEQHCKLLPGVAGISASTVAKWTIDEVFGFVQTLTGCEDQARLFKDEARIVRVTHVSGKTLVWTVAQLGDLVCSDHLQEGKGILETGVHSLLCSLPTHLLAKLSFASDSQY
#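 Read-out is AlphaScreen signal from streptavidin donor and nickel chelate acceptor beads (10 ug/mL final each) bridging L3MBTL1 (50 nM) and biotinylated K9-monomethylated H3(1-15) peptide (75 nM), after 30 min compound exposure at room temperature.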
# G9a block – G9a (human) methyltransferase inhibition; G9a H3K9 monomethylation, AlphaScreen, 2 h; Potency, µM (titrated, usually from 102 µM), for the others: top-dose activity, negative = inhibition, hits mostly inhibitors; 8.8% of 350,000 active; AID 504332; further: on the % scale 0 is the no-effect control and ±100 the full control effect; nearly all actives have a fitted effect of over 75% in size
#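 Methyltransferase reactions run at room temperature for 2 h (20 nM enzyme, 500 nM biotin-H3K9 peptide, 20 uM SAM) after a 15 min compound preincubation; product detected by AlphaScreen beads and anti-H3K9me1 antibody.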
# Active calls of the source: *; u = inconclusive; x = no result shown; [ ] = dose if it differs, or a comment. The call rests on the fitted dose curve; in most records, active means well fitted inhibition curve with a large enough effect; inconclusive means small, poorly fitted or top-dose-only effect; inactive means no such curve, though single readings can be large or run the other way. Potency means the concentration at half of the fitted maximal effect.
SMILES,HP1b binding inh,JMJD2A Tudor,BAZ2B inh,L3MBTL1 inh,G9a block
COc1ccc(C2C(C#N)=C(N)Oc3c2c(-c2ccccc2)nn3-c2ccccc2)c(OC)c1OC (configuration not stated),u,u,25µM*,-16%,50µM*
CC(C)(C)c1ccc(OCC(=O)NC(Cc2c[nH]c3ccccc23)C(=O)O)cc1 (configuration not stated),28%,-30%,u,x,u
O=C1CCCN1c1ccc(C(=O)N(Cc2nnc(-c3ccccc3Cl)o2)C2CC2)cc1,30%,-10%,7%,2%,13µM*
COC(=O)Cn1cc(C(=O)C2CC2)c2ccccc21,16%,5%,1%,8%[11.4 µM],11%[12.7 µM]
Cc1cc(C)n2nc(SCC(=O)N3CCC(C(=O)O)CC3)nc2n1,37%,-6%,x,1%,x
C=C(C)CN(CC)C(=O)CSc1ccc(S(=O)(=O)N2CCN(Cc3ccccc3)CC2)cn1,26%,-12%,-9%,-11%,-41%[12.7 µM]
CCOC(=O)C(C)N1C(=O)S/C(=C\c2ccc(-c3ccccc3C(=O)O)o2)C1=O (configuration not stated),u,22µM*,25µM*,x,10µM*
CCOC(=O)/C(=N/Nc1ccc(C)cc1)S(=O)(=O)c1ccc(Cl)cc1,29%,-24%,-36%,x,14µM*
COC(=O)C1=CN(C(C)C)C=C(C(=O)OC)C1c1cccc(OC)c1,87%,63%,24%,27%,52%[12.7 µM]
COc1ccc(C(O)P(=O)(OC(C)C)OC(C)C)c(OC)c1 (configuration not stated),20%,10%,0%,9%,4%
C=CCn1c(SCn2nnc3ccccc3c2=O)nnc1-c1ccc(F)cc1,41%,-7%,10%,5%,32µM*
CN1CCN(C(=S)Nc2ccc(S(N)(=O)=O)cc2)CC1,33%,6%,-19%,-3%,40µM*
CC(=O)NCCOc1nc(N(C)C)nc(N2CCOCC2)n1,32%,5%,10%,-2%,-5%[12.7 µM]
CCc1oc(C(=O)O)cc1COC,7%,u,u,u,45µM*
Cc1ccc(-n2c(Cn3c(C)nc4ccccc43)n[nH]c2=S)cc1,34%,8.9µM*,2%,-8%,10µM*
Cc1cccc(-c2nc(S(=O)(=O)c3ccc(F)cc3)c(NCCCN3CCOCC3)o2)c1,u,u,71µM*,x,x
C/C(=C\c1ccccc1)CN1CCN(C)CC1,u,-100%,u,-5%,13µM*
CC(=O)c1ccc(NC(=O)C(C)Sc2nnc(-c3ccncc3)n2C2CC2)cc1 (configuration not stated),1%,u,x,-2%,x
C[N+]1(C2CCC3CCC2C3O)CCCC1 (configuration not stated),27%,4%,50µM*,3%,11µM*
CCCNC(=S)N1CCC(NC(=O)C2CCCCC2)CC1,u,22µM*,2%,-5%,7%[12.7 µM]
CCN(CC)c1ccc(-n2c(O)c(C=C3N=c4ccccc4=N3)sc2=S)cc1,21%,-22%,5%,2%,u
Cc1ccc(/C=N/n2c(C3CCCCC3)n[nH]c2=S)cc1,-20%,u,3%,x,10µM*
CCC(=O)N1c2ccccc2CC1C(=O)NCCN1CCN(c2cc(Cl)ccc2C)CC1 (configuration not stated),1%,u,u,x,-28%[59 µM]
O=C(CNC(=O)c1ccccc1C(=O)O)c1ccccc1,36%,-29%,-7%,5%,20µM*
Cc1ccc(NC(=O)C(C)C(=O)Nc2ccc(C)cc2)cc1,49%,0%,x,x,-42%
SMILES,HP1b binding inh,JMJD2A Tudor,BAZ2B inh,L3MBTL1 inh,G9a block
COc1ccc(C(=O)CN2C3=NCCCN3c3ccccc32)cc1OC,10%,-12%,-6%,1%,45µM*
O=C(COc1ccc(F)cc1)Nc1nc2c(s1)CCCC2,9%,-24%,u,x,-14%
CO/N=C/c1ccc(N2CCN(C(=O)c3cccc(C(F)(F)F)c3)CC2)c([N+](=O)[O-])c1,-29%,u,u,-30%,u
Cc1cc(Br)ccc1NC(=O)c1cn(C2CCCC2)c(=O)c2c1c1ccccc1n2C,43%,3%,1%,x,-3%[59 µM]
CC(=O)[C@]1(O)Cc2c(O)c3c(c(O)c2[C@@H](O[C@H]2C[C@H](N)[C@H](O)[C@H](C)O2)C1)C(=O)c1c(O)cccc1C3=O,x,x,x,x,14µM*
CC(=O)c1cc(-c2ccccc2)n(CC(=O)NC2CCCC2)c1C,27%,-8%,u,11%,-7%[59 µM]
COCCN=C1N[C@@H](c2cccc(C(F)(F)F)c2)C(C(=O)OC)=C(C)N1Cc1ccccc1,2%,u,-11%,7%,u
COc1ccc(S(=O)(=O)N(c2onc(C)c2Cl)S(=O)(=O)c2ccc(OC)c(OC)c2)cc1OC,32%,25µM*,79µM*,7%,u
N#CCCN/N=C(\Cc1nc2ccccc2[nH]1)c1ccccc1,-6%,-31%,-19%,x,50µM*
O=C(/C=C/c1cccnc1)c1ccccc1O,38%,0%,-26%,x,35µM*
Cc1ccc(NC(=O)CSc2nnc(-c3ccccn3)n2N)c(Br)c1,26%,u,13µM*,25µM*,1%
CCCCNc1cc(NC(C)=O)cc2cc(OC)c(OC)cc12,-15%,u,-36%,-9%,45µM*
COc1cc2nc(N3CCN(C(=O)OCc4ccccc4)[C@H](C(=O)NC(C)(C)C)C3)nc(N)c2cc1OC,13%,-28%,-17%,7%,7.1µM*
O=C(COc1ccc2ccccc2c1)Nc1cccc(C(=O)Nc2ccccc2C(=O)O)c1,3%,u,-11%,-9%,12%[59 µM]
O=C(Nc1cccc(C(=O)OCc2cc(=O)n3c4c(sc3n2)CCCC4)c1)c1cccc(F)c1,28%,6%,-10%,x,1%[12.7 µM]
Cc1ccc2nc(CSc3nnc(-c4ccco4)o3)cc(=O)n2c1,26%,-31%,56µM*,-19%,u
O=C(CNC(=O)c1ccccc1)c1ccccc1,36%,-23%,-32%,14%,19%[2.33 µM]
